# “And” between values parts separate entries of the source, which are not always exact repeats. Equal values may be shown once. This is part of a sample that, as a whole, favours compounds with a hit. Of some 79,000 tested, about 15% had one in any assay. Where a structure was tested more than once in an assay, its records may differ in their call. The source made the active and inactive calls. Rule as the data show it: active = growth inhibition above about 70%; inactive = the rest.
# What was measured:
# [1] = NCI Yeast Anticancer Drug Screen. Data for the CLN2oe strain (AID 163);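 also: 0% = growth of vehicle-only control cultures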; conditions: S. cerevisiae CLN2oe strain, stronger effect = higher value
# Summary of the method: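 Values reflect how much compound exposure reduced yeast growth, referenced to vehicle-exposed cells. Assay organism is a strain with a defined genetic change affecting cell-cycle control.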
# [2] = NCI Yeast Anticancer Drug Screen. Data for the cln2 rad14 strain (AID 165);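 also: 0% = growth equal to vehicle treated cultures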; conditions: S. cerevisiae cln2 rad14 strain, stronger effect = higher value
# Summary of the method: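 Relative to vehicle controls, growth inhibition of compound-treated cln2 rad14 yeast was recorded.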
# [3] = NCI Yeast Anticancer Drug Screen. Data for the bub3 strain (AID 167); conditions: S. cerevisiae bub3 mutant strain, stronger effect = higher value
# Summary of the method: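 Mutant yeast screening strain plus compound; vehicle-treated cultures serve as the 0% inhibition reference.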
# [4] = NCI Yeast Anticancer Drug Screen. Data for the wt2 strain (AID 169); conditions: S. cerevisiae wt2 strain growth inhibition, stronger effect = higher value
# Summary of the method: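 Values express reduction in yeast growth under compound treatment, referenced to vehicle-treated cells.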
# [5] = NCI Yeast Anticancer Drug Screen. Data for the mlh1 strain (AID 171);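 also: 0% = growth of vehicle-treated control cultures of the same strain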; conditions: S. cerevisiae mlh1 strain growth inhibition, stronger effect = higher value
# Summary of the method: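 Steps: expose the defined-mutant yeast strain to compound; expose a parallel culture to vehicle; measure growth; express compound effect as inhibition relative to the vehicle culture.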
# [6] = NCI Yeast Anticancer Drug Screen. Data for the sgs1 strain (AID 173);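 also: 0% = growth of vehicle-only control cultures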; conditions: S. cerevisiae sgs1 mutant, stronger effect = higher value
# Summary of the method: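 Treat defined-mutant yeast with compound; measure growth; calculate inhibition relative to vehicle-treated cells.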
# [7] = NCI Yeast Anticancer Drug Screen. Data for the mlh1 rad18 strain (AID 175); conditions: S. cerevisiae mlh1 rad18 strain growth inhibition, stronger effect = higher value
# Summary of the method: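 Test agents were incubated with a yeast strain of defined genotype (DNA damage repair defect). Inhibition of growth was derived by comparison with vehicle-exposed cultures.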
# [8] = NCI Yeast Anticancer Drug Screen. Data for the rad18 strain (AID 177); conditions: S. cerevisiae rad18 mutant growth inhibition, stronger effect = higher value
# Summary of the method: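 A genetically defined yeast mutant impaired in DNA damage repair was treated with test compounds, then its growth was measured against cultures receiving vehicle alone.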
# [9] = NCI Yeast Anticancer Drug Screen. Data for the rad50 strain (AID 155);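 also: 0% = growth of vehicle-only cultures of the same strain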; conditions: S. cerevisiae rad50 strain growth inhibition, stronger effect = higher value
# Summary of the method: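 Vehicle-treated cultures provide the reference for the growth inhibition reported for compound-exposed, repair-deficient yeast.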
# [10] = NCI Yeast Anticancer Drug Screen. Data for the mec2-1 strain (AID 157); conditions: S. cerevisiae mec2-1 strain, stronger effect = higher value
# Summary of the method: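 Readout is yeast growth inhibition, normalised to vehicle-treated controls, in the mec2-1 strain exposed to compound.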
# [11] = NCI Yeast Anticancer Drug Screen. Data for the sgs1 mgt1 strain (AID 161);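 also: 0% = growth of cultures given vehicle only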; conditions: S. cerevisiae sgs1 mgt1 strain, stronger effect = higher value
# Summary of the method: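 Growth of a repair-deficient yeast mutant was monitored after compound treatment and expressed as inhibition relative to vehicle-treated cultures.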
# [12] = NCI Yeast Anticancer Drug Screen. Data for the wt1 strain (AID 149);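 also: 0% = growth of vehicle-treated wt1 cultures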; conditions: S. cerevisiae wt1 strain (SPY 50644) growth inhibition, stronger effect = higher value
# Summary of the method: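 Each compound is tested on wt1 yeast and the loss of growth versus vehicle gives the inhibition value.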
# [13] = NCI Yeast Anticancer Drug Screen. Data for the mgt1 strain (AID 153); conditions: S. cerevisiae mgt1 mutant growth inhibition, stronger effect = higher value
# Summary of the method: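 Genetically defined yeast (mgt1) treated with compound; inhibition of growth expressed against vehicle-treated controls.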
# [14] = NCI Yeast Anticancer Drug Screen. Data for the rad14 strain (AID 159);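 also: 0% = growth of vehicle-treated control cultures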; conditions: S. cerevisiae rad14 strain growth inhibition, stronger effect = higher value
# Summary of the method: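 Inhibition of growth is reported for a repair-deficient yeast mutant following compound treatment, calculated relative to cultures that received vehicle.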
# [15] = at 5.0 µM (retest, dose inferred, filed as 0.5)
# [16] = at 50.0 µM (retest, dose inferred, filed as 5.0)
smiles,measurement,setting,value
CNC(=O)OCc1c(COC(=O)NC)c(C)n(-c2ccc(Cl)c(Cl)c2)c1C,growth inhibition,[1]; at 100.0 µM,94% (active)
same,growth inhibition,[2]; [15],7% (inactive)
same,growth inhibition,[2]; [16],-10% (inactive)
same,growth inhibition,[2]; at 50.0 µM,84.5% (active)
same,growth inhibition,[3]; at 1.2 µM,-31% (inactive)
same,growth inhibition,[3]; at 3.7 µM,-36% (inactive)
same,growth inhibition,[3]; [15],8% (inactive)
same,growth inhibition,[3]; at 11.0 µM,-21% (inactive)
same,growth inhibition,[3]; at 33.0 µM,97% (active)
same,growth inhibition,[3]; [16],9% (inactive)
same,growth inhibition,[3]; at 50.0 µM,87% (active)
same,growth inhibition,[3]; at 100.0 µM,98% (active)
same,growth inhibition,[4]; at 1.2 µM,-48% (inactive)
same,growth inhibition,[4]; at 3.7 µM,-37% (inactive)
same,growth inhibition,[4]; at 11.0 µM,-58% (inactive)
same,growth inhibition,[4]; at 33.0 µM,91% (active)
same,growth inhibition,[4]; at 100.0 µM,97% (active)
same,growth inhibition,[5]; at 1.2 µM,-26% (inactive)
same,growth inhibition,[5]; at 3.7 µM,-10% (inactive)
same,growth inhibition,[5]; at 11.0 µM,10% (inactive)
same,growth inhibition,[5]; at 33.0 µM,97% (active)
same,growth inhibition,[5]; at 100.0 µM,97% (active)
same,growth inhibition,[6]; at 1.2 µM,3% (inactive)
same,growth inhibition,[6]; at 3.7 µM,-4% (inactive)
same,growth inhibition,[6]; at 11.0 µM,1% (inactive)
same,growth inhibition,[6]; at 33.0 µM,97% (active)
same,growth inhibition,[6]; at 100.0 µM,98% (active)
same,growth inhibition,[7]; [15],39% (inactive)
same,growth inhibition,[7]; [16],98% (active)
same,growth inhibition,[7]; at 50.0 µM,92.3% (active)
same,growth inhibition,[8]; at 1.2 µM,-32% (inactive)
same,growth inhibition,[8]; at 3.7 µM,-33% (inactive)
same,growth inhibition,[8]; at 11.0 µM,1% (inactive)
same,growth inhibition,[8]; at 33.0 µM,97% (active)
same,growth inhibition,[8]; at 100.0 µM,98% (active)
CCCCCCCCCCCC[N+](C)(C)C,growth inhibition,[9]; [15],-9% (inactive) and -3% (inactive) and 12% (inactive)
same,growth inhibition,[9]; [16],98% (active) and 96% (active) and 99% (active)
same,growth inhibition,[9]; at 50.0 µM,49.9% (inactive) and 80.2% (active) and 39.5% (inactive)
same,growth inhibition,[10]; [15],-3% (inactive) and 0% (inactive) and 22% (inactive)
same,growth inhibition,[10]; [16],99% (active) and 98% (active) and 100% (active)
same,growth inhibition,[10]; at 50.0 µM,53.3% (inactive) and 89.5% (active) and 92.2% (active)
same,growth inhibition,[11]; [15],-8% (inactive) and -3% (inactive) and 49% (inactive)
same,growth inhibition,[11]; [16],98% (active) and 97% (active) and 99% (active)
same,growth inhibition,[11]; at 50.0 µM,49% (inactive) and 92.5% (active) and 48.6% (inactive)
same,growth inhibition,[2]; [15],3% (inactive) and -1% (inactive) and 2% (inactive)
same,growth inhibition,[2]; [16],97% (active) and 96% (active) and 99% (active)
same,growth inhibition,[2]; at 50.0 µM,71.8% (active) and -21.6% (inactive) and 66.2% (inactive)
same,growth inhibition,[3]; [15],14% (inactive) and 9% (inactive) and 18% (inactive)
same,growth inhibition,[3]; [16],95% (active) and 98% (active) and 100% (active)
same,growth inhibition,[3]; at 50.0 µM,57.2% (inactive) and 82.1% (active) and 97.2% (active)
same,growth inhibition,[7]; [15],-4% (inactive) and -5% (inactive) and 4% (inactive)
same,growth inhibition,[7]; [16],96% (active) and 95% (active) and 99% (active)
same,growth inhibition,[7]; at 50.0 µM,83.3% (active) and 91% (active) and 80.5% (active)
CCCCCC/C(C)=N/Nc1ccc([N+](=O)[O-])cc1[N+](=O)[O-],growth inhibition,[12]; at 1.2 µM,8% (inactive)
same,growth inhibition,[12]; at 3.7 µM,1% (inactive)
same,growth inhibition,[12]; at 11.0 µM,4% (inactive)
same,growth inhibition,[12]; at 33.0 µM,-7% (inactive)
same,growth inhibition,[12]; at 100.0 µM,-13% (inactive)
same,growth inhibition,[13]; at 1.2 µM,-3% (inactive)
same,growth inhibition,[13]; at 3.7 µM,-9% (inactive)
same,growth inhibition,[13]; at 11.0 µM,-5% (inactive)
same,growth inhibition,[13]; at 33.0 µM,-11% (inactive)
same,growth inhibition,[13]; at 100.0 µM,-12% (inactive)
same,growth inhibition,[9]; at 1.2 µM,-18% (inactive)
same,growth inhibition,[9]; at 3.7 µM,-18% (inactive)
same,growth inhibition,[9]; [15],-3% (inactive)
same,growth inhibition,[9]; at 11.0 µM,-18% (inactive)
same,growth inhibition,[9]; at 33.0 µM,-32% (inactive)
same,growth inhibition,[9]; [16],21% (inactive)
same,growth inhibition,[9]; at 50.0 µM,-0.35% (inactive)
same,growth inhibition,[9]; at 100.0 µM,14% (inactive)
same,growth inhibition,[10]; at 1.2 µM,-3% (inactive)
same,growth inhibition,[10]; at 3.7 µM,-4% (inactive)
same,growth inhibition,[10]; [15],1% (inactive)
same,growth inhibition,[10]; at 11.0 µM,-3% (inactive)
same,growth inhibition,[10]; at 33.0 µM,-9% (inactive)
same,growth inhibition,[10]; [16],43% (inactive)
same,growth inhibition,[10]; at 50.0 µM,-9.7% (inactive)
same,growth inhibition,[10]; at 100.0 µM,-8% (inactive)
same,growth inhibition,[14]; at 1.2 µM,-1% (inactive)
same,growth inhibition,[14]; at 3.7 µM,-2% (inactive)
same,growth inhibition,[14]; at 11.0 µM,17% (inactive)
same,growth inhibition,[14]; at 33.0 µM,23% (inactive)
same,growth inhibition,[14]; at 100.0 µM,2% (inactive)
same,growth inhibition,[11]; [15],3% (inactive)
same,growth inhibition,[11]; [16],15% (inactive)
same,growth inhibition,[11]; at 50.0 µM,-5.7% (inactive)
same,growth inhibition,[1]; at 1.2 µM,-11% (inactive)
same,growth inhibition,[1]; at 3.7 µM,-10% (inactive)
same,growth inhibition,[1]; at 11.0 µM,-14% (inactive)
same,growth inhibition,[1]; at 33.0 µM,-18% (inactive)
same,growth inhibition,[1]; at 100.0 µM,-19% (inactive)
same,growth inhibition,[2]; [15],-4% (inactive)
same,growth inhibition,[2]; [16],77% (active)
same,growth inhibition,[2]; at 50.0 µM,30.9% (inactive)
same,growth inhibition,[3]; at 1.2 µM,-8% (inactive)
same,growth inhibition,[3]; at 3.7 µM,-4% (inactive)
same,growth inhibition,[3]; [15],7% (inactive)
same,growth inhibition,[3]; at 11.0 µM,-8% (inactive)
same,growth inhibition,[3]; at 33.0 µM,-13% (inactive)
same,growth inhibition,[3]; [16],91% (active)
same,growth inhibition,[3]; at 50.0 µM,20.1% (inactive)
same,growth inhibition,[3]; at 100.0 µM,-12% (inactive)
same,growth inhibition,[4]; at 1.2 µM,-13% (inactive)
same,growth inhibition,[4]; at 3.7 µM,-4% (inactive)
same,growth inhibition,[4]; at 11.0 µM,5% (inactive)
same,growth inhibition,[4]; at 33.0 µM,8% (inactive)
same,growth inhibition,[4]; at 100.0 µM,29% (inactive)
same,growth inhibition,[5]; at 1.2 µM,-13% (inactive)
same,growth inhibition,[5]; at 3.7 µM,-8% (inactive)
same,growth inhibition,[5]; at 11.0 µM,-8% (inactive)
same,growth inhibition,[5]; at 33.0 µM,-11% (inactive)
same,growth inhibition,[5]; at 100.0 µM,-18% (inactive)
same,growth inhibition,[6]; at 1.2 µM,-14% (inactive)
same,growth inhibition,[6]; at 3.7 µM,-8% (inactive)
same,growth inhibition,[6]; at 11.0 µM,8% (inactive)
same,growth inhibition,[6]; at 33.0 µM,3% (inactive)
same,growth inhibition,[6]; at 100.0 µM,29% (inactive)
same,growth inhibition,[7]; [15],-6% (inactive)
same,growth inhibition,[7]; [16],58% (inactive)
same,growth inhibition,[7]; at 50.0 µM,-0.8% (inactive)

# Source: PubChem BioAssay (NCI)
